Screens: PubChem, National Center for Advancing Translational Sciences (NCATS)
SW480 rerep: induces DNA re-replication in SW480 colon adenocarcinoma cells; 1.8% of 340,000 active; Potency, µM (top dose mostly 46.1 µM), without a hit: at the highest dose re-replication activation, most hits filed as activators; SW480 DNA re-replication, Hoechst DNA content imaging, 48 h; further: potency means the concentration at half of the fitted maximal effect; % of control where 0% means no effect; nearly all actives have a fitted effect of over 55% in size
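Compounds, transferred as 23 nL by pin tool, were incubated with cells for 48 hr; DNA content per nucleus was then quantified by Hoechst staining and fluorescence plate imaging.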
IL-1B inflam inh: blocks inflammasome-driven IL-1 beta release. THP-1 LPS/ATP IL-1B secretion, AlphaLISA, 16 h; stronger effect = lower value. AID 743279. 4.7% of 360,000 active. activity change, % at 57.5 µM; in the data active means activity change below about -50%; inconclusive means mostly about -30% to -49%; further: on the % scale 0 is the no-effect control and ±100 the full control effect
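THP-1 cells pretreated 1 hr with compounds (up to 57.5 uM final), then stimulated with LPS (250 ng/mL final) plus ATP (1.25 mM final); secreted IL-1B measured by AlphaLISA after 16 hr, decreased signal indicating inhibition.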
MCF10A rereplic: induces DNA re-replication in MCF 10a normal breast cells | MCF 10A DNA re-replication, Hoechst nuclear intensity, 48 h | Potency, µM (doses to about 46.1 µM), for inactives: at the top dose activity, positive = re-replication, usual class: activators | 2.9% of 350,000 active | AID 624296; further: potency means the concentration at half of the fitted maximal effect; % of control where 0% means no effect; nearly all actives have a fitted effect of over 50% in size
Gal4-VP16 FLuc: inhibits Gal4-VP16 luciferase reporter, ROR gamma counter-screen; Drosophila S2 Gal4-VP16 UAS-luciferase, luminescence, 20 h; Potency, µM (titrated, usually from 53.6 µM), for the others: at the top dose activity, negative = inhibition, hits mostly inhibitors; 3.5% of 310,000 active;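 further: Gal4-VP16 expression switched on by copper sulfate through the metallothionein promoter; potency means the concentration at half of the fitted maximal effect; on the % scale 0 is the no-effect control and ±100 the full control effect; nearly all actives have a fitted effect of over 50% in size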
RORg inh: blocks mouse ROR gamma transcriptional activity; AID 2551; Drosophila S2 Gal4-RORgamma UAS-luciferase reporter, 20 h; 5.4% of 310,000 active; P51450; Potency, µM (titrated, usually from 53.6 µM), for the others: at the top dose activity change, negative = inhibition, hits mostly inhibitors; further: potency means the concentration at half of the fitted maximal effect; on the % scale 0 is the no-effect control and ±100 the full control effect; nearly all actives have a fitted effect of over 60% in size
Target sequence (P51450 whole entry, looked up, the tested form may be a part): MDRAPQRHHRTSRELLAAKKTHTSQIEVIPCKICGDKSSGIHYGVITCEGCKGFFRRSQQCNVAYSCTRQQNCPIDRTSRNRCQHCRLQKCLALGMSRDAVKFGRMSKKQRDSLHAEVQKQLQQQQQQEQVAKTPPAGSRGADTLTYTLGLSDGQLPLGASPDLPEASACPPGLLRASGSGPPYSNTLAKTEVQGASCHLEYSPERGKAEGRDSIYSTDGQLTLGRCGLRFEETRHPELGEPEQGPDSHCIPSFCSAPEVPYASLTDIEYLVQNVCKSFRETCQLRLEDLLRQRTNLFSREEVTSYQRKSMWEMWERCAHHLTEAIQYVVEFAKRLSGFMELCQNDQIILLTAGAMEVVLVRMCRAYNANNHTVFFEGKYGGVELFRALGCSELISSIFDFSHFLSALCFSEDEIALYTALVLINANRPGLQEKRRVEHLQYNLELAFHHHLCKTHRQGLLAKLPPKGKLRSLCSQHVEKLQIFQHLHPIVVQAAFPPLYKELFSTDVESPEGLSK
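Luciferase reporter read in Schneider cells carrying Gal4-RORγ (mouse) and UAS-Photinus luciferase; cells given compound 1 h before 700 uM copper sulfate induction, then incubated 20 h at ambient temperature.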
Numbers without * were called inactive; [ ] = remark or other dose. Rows were chosen to be rich in hits. Some 11% of all compounds tested hit in one or more screens of this group. Unless noted, the call rests on the fitted dose curve; in most records, active means well fitted curve in the direction sought with a large enough effect; inconclusive means small, poorly fitted or top-dose-only effect, or another doubt; inactive means no such curve, though single readings can be large; an effect the other way counts as inactive or inconclusive.

`COc1cc(O)c(CC=C(C)C)c(O)c1C(=O)CCc1ccc(O)cc1` gave SW480 rerep inconclusive, IL-1B inflam inh 7.8, MCF10A rereplic 6.51µM*, Gal4-VP16 FLuc -4.7% and RORg inh -14.2%.
Screening O=C(CSCc1ccccc1Cl)Nc1ccc(C(=O)O)cc1 returned SW480 rerep -3.3%, IL-1B inflam inh 14.5, MCF10A rereplic -0.4%, Gal4-VP16 FLuc 14.6% and RORg inh 5.4%.
`COc1ccc(-c2n[nH]c(=S)n2/N=C/c2cccn2C)cc1` gave SW480 rerep -2.6%, IL-1B inflam inh -18.8, MCF10A rereplic -2.2%, Gal4-VP16 FLuc -0.1% and RORg inh 24.9%.
Cc1cccc(C)c1-n1nnnc1C1(C)CCC(=O)N1Cc1cccs1 (stereo unspecified) was read as IL-1B inflam inh 11.1.
Screening O=C(Nc1nc(-c2ccc(Cl)cc2Cl)cs1)C1CCCO1 (stereo unspecified) returned SW480 rerep -0.1%, IL-1B inflam inh inconclusive, MCF10A rereplic 0.7%, Gal4-VP16 FLuc 7.8% and RORg inh inconclusive.
`CC1=CC(C)(C)NC(=S)N1c1cccc(C)c1` gave SW480 rerep 22.1%, IL-1B inflam inh -26.1, MCF10A rereplic inconclusive, Gal4-VP16 FLuc 11.2µM* and RORg inh 4.47µM*.
`O=C(Nc1nc(-c2cccs2)c(-c2cccs2)s1)C1(c2ccccc2)CC1` gave SW480 rerep 5.5%, IL-1B inflam inh 3.7, MCF10A rereplic 20.6µM*, Gal4-VP16 FLuc -12.8% and RORg inh 4.7%.
Screening O=C(Nc1ccc2c(c1)OCO2)c1csc([C@@H]2O[C@H](CO)[C@H](O)[C@H](O)[C@H]2O)n1 returned IL-1B inflam inh 0.0.
Screening COc1ccc(N(C(=O)Cn2cnc3ccccc32)C(C(=O)NC2CCCCC2)c2ccccc2)cc1 (stereo unspecified) returned SW480 rerep 23.1µM*, IL-1B inflam inh -74.7*, MCF10A rereplic inconclusive, Gal4-VP16 FLuc -14.4% and RORg inh -17.5%.
For CCOCCCn1c(=N)c(C(=O)NCc2ccc3c(c2)OCO3)cc2c(=O)n3cccc(C)c3nc21 the results were SW480 rerep inconclusive, IL-1B inflam inh -59.9*, MCF10A rereplic inconclusive, Gal4-VP16 FLuc -7.4% and RORg inh 1.4%.
`Cc1c(NC(=O)COC(=O)C23CC4CC(CC(O)(C4)C2)C3)c(=O)n(-c2ccccc2)n1C` gave SW480 rerep -9.6%, IL-1B inflam inh -13.3, MCF10A rereplic -3.2%, Gal4-VP16 FLuc 3.3% and RORg inh 1.6%.
Cc1ccc(S(=O)(=O)N(Cc2n[nH]c(=S)n2-c2ccccc2)c2ccccc2)cc1 was read as SW480 rerep -13.5%, IL-1B inflam inh 11.0, MCF10A rereplic -4.0%, Gal4-VP16 FLuc -3.8% and RORg inh inconclusive.
COc1cc(NCCCn2cnc3c(OC)ncnc32)cc(OC)c1OC was read as IL-1B inflam inh -15.8.
Screening O=C(CSc1nnc(-c2cccnc2)o1)Nc1cccc(F)c1 returned SW480 rerep 3.26µM*, IL-1B inflam inh 3.2 and MCF10A rereplic -0.3%.
CC(C)(C)OC(=O)NCc1ccc(CNC(=O)c2nc[nH]c2C(=O)NCc2ccc(CNC(=O)OC(C)(C)C)cc2)cc1 was read as SW480 rerep -1.6%, IL-1B inflam inh 5.9 and MCF10A rereplic 10.4%.
Screening CC(O)C1CCC2C3CCC4CC(O)CCC4(C)C3CCC12C (stereo unspecified) returned SW480 rerep -7.9%, MCF10A rereplic -0.2%, Gal4-VP16 FLuc -3.7% and RORg inh -4.1%[10 µM].
`CC1C/C(=N\Nc2ccc(S(N)(=O)=O)cc2[N+](=O)[O-])CC(C)(C)C1` (stereo unspecified) gave SW480 rerep 9.5%, IL-1B inflam inh -79.2*, MCF10A rereplic 20.6µM*, Gal4-VP16 FLuc inconclusive and RORg inh inconclusive.
N/C(=N\OC(=O)c1ccc(Cl)c([N+](=O)[O-])c1)c1ccccn1 was read as SW480 rerep inconclusive, IL-1B inflam inh -107.5*, MCF10A rereplic 20.6µM*, Gal4-VP16 FLuc 7.4% and RORg inh -0.4%.
Screening Cc1cccc(NS(=O)(=O)c2cccc(C(=O)N3CCN(C/C=C/c4ccccc4)CC3)c2)c1 returned SW480 rerep 3.0%, IL-1B inflam inh -54.3* and MCF10A rereplic 23.1%.
`CC1CCc2sc(NC(=S)NC(=O)c3ccccc3)c(C#N)c2C1` (stereo unspecified) gave SW480 rerep -7.2%, IL-1B inflam inh 6.2, MCF10A rereplic inconclusive, Gal4-VP16 FLuc inconclusive and RORg inh 14.1µM*.
Screening CCc1ccc2[nH]c(O)c(N=NC3=NC(=O)CS3)c2c1 returned SW480 rerep -15.8%, IL-1B inflam inh 37.2, MCF10A rereplic 7.7%, Gal4-VP16 FLuc 10.7% and RORg inh -20.4%.
Screening Cc1cccc(NC(=S)NCc2ccc3c(c2)OCO3)c1C returned SW480 rerep -4.4%, IL-1B inflam inh -11.2, MCF10A rereplic 2.2%, Gal4-VP16 FLuc 12.6µM* and RORg inh 5.01µM*.
O=S(=O)(c1ccc(F)c(F)c1)N1CCCCCCC1 was read as IL-1B inflam inh -6.6.
`Cn1c(CCNC(=O)c2ccco2)nc2cc(NC(=O)c3ccccc3Cl)ccc21` gave SW480 rerep 13.3%, IL-1B inflam inh 9.8, MCF10A rereplic 5.0%, Gal4-VP16 FLuc 19.8% and RORg inh 0.2%.
`CCOC(=O)C1CCCN(C(=S)Nc2ccc(C)cc2C)C1` (stereo unspecified) gave SW480 rerep 0.7%, IL-1B inflam inh -12.4, MCF10A rereplic 0.0%, Gal4-VP16 FLuc inconclusive and RORg inh 11.2µM*.
Cc1cc2cc3c(cc2nc1SCC(=O)Nc1nc(C)c(C)s1)OCO3 was read as SW480 rerep 3.9%, IL-1B inflam inh 30.7, MCF10A rereplic 4.11µM*, Gal4-VP16 FLuc inconclusive and RORg inh inconclusive.
CSc1ccc(S(=O)(=O)NC2CCCCCC2)cc1 was read as SW480 rerep -3.5%, IL-1B inflam inh -0.3, MCF10A rereplic 9.2µM*, Gal4-VP16 FLuc inconclusive and RORg inh -109.8%.
`COC(=O)c1cc(COc2ccc3ccc(=O)oc3c2)c(C)o1` gave SW480 rerep -3.6%, IL-1B inflam inh 1.8, MCF10A rereplic 1.7%, Gal4-VP16 FLuc 22.1% and RORg inh -1.9%.
CCn1c(SCC(=O)NC2CCCCC2)nnc1-c1ccco1 was read as SW480 rerep -12.0%, IL-1B inflam inh 12.6, MCF10A rereplic -22.1%, Gal4-VP16 FLuc 0.3% and RORg inh -12.5%.
`CCCCNc1nc(NCc2ccccc2)nc2ccccc12` gave IL-1B inflam inh -110.3*.
FC(F)(F)c1ccccc1-c1nc(N2CCOCC2)c2ccccc2n1 was read as Gal4-VP16 FLuc 4.2% and RORg inh 2.6%.
Screening Clc1cccc(/C=N/Nc2nnc(Cl)c3ccccc23)c1 returned SW480 rerep 4.8%, IL-1B inflam inh inconclusive, MCF10A rereplic 16.4%, Gal4-VP16 FLuc inconclusive and RORg inh 3.16µM*.
